The record followed here is ChEMBL document CHEMBL3988442, “University of Dundee, Small-Polar-MMV Screening Library” (2021).

For some of these results: Entries with a potency or affinity are not part of this list.

Common to all, as to set-up: scale not given: direction of the effect not stated beside the values
Assay [1] has as its target Protein translocase subunit SecA (Escherichia coli (strain K12)) (UniProt P10408). In words: Assay to Identify E. coli SecA ATPase Inhibitors. The settings on record: 30 µM. It counts as functional.
Assay [2] has as its target T1, Ubiquitin-activating enzyme e1, putative (Leishmania donovani (strain BPK282A1)) (UniProt E9BSI1).
T1 sequence (whole entry): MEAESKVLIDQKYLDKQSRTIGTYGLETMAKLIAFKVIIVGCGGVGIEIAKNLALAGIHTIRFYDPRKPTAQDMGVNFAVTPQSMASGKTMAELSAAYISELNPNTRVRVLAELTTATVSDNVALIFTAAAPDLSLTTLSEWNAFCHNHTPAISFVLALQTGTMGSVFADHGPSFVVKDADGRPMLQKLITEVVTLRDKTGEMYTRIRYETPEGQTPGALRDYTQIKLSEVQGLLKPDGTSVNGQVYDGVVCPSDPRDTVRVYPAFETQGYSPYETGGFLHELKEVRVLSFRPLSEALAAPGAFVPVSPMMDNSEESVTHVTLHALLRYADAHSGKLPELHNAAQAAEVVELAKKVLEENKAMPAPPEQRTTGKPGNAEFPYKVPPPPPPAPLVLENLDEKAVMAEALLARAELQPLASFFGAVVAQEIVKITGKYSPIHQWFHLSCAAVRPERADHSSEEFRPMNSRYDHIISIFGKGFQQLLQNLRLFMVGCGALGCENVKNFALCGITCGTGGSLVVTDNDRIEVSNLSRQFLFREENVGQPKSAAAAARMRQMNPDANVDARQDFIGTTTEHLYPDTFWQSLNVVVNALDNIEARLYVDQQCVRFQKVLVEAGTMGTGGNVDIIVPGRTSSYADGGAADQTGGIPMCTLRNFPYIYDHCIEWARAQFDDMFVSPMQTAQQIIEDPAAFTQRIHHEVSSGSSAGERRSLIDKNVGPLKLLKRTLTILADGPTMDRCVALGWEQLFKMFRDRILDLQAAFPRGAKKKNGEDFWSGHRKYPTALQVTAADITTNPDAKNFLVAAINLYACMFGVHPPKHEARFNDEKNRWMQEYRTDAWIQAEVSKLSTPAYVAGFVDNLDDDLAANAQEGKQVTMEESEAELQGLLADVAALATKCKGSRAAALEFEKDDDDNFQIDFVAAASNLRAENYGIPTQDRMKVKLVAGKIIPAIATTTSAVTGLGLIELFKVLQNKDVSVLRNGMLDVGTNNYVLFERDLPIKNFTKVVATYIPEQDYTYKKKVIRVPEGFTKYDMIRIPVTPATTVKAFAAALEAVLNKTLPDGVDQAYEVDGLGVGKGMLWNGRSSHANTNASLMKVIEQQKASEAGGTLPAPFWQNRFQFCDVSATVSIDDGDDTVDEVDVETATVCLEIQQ
The assay is described as follows: Leishmania donovani Ubiquitin Activating Enzyme (LdE1). It counts as functional. The settings on record: 30 µM.

For assay [3], the target named is AMP-activated protein kinase, AMPK (Homo sapiens) (UniProt P54646+O43741+P54619+Q9UGJ0+Q9Y478+Q13131+Q9UGI9). In words: AMP-dependent Kinase enzyme assay. An in vitro enzyme assay that detects ADP turnover that is directly proportional to AMPK activity. This uses naive AMPK that is activated during the assay with MK-8722. Conditions: 30 µM. It counts as functional.

Assay [4] concerns the target Sialic acid-binding Ig-like lectin 9 (Homo sapiens) (UniProt Q9Y336). The assay is described as follows: Hs-Siglec9 ALPHAscreen SOP 20170721. The settings on record: 10 µM.
The test system of the next assay is Trypanosoma cruzi. In words: Trypanosoma cruzi phosphomannomutase and mannose-1-phosphate guanylyltransferase assay. It counts as functional. The settings on record: 10 µM.
For assay [5], the target named is T2, Arginase-2, mitochondrial (Homo sapiens) (UniProt P78540).
T2 sequence (whole entry): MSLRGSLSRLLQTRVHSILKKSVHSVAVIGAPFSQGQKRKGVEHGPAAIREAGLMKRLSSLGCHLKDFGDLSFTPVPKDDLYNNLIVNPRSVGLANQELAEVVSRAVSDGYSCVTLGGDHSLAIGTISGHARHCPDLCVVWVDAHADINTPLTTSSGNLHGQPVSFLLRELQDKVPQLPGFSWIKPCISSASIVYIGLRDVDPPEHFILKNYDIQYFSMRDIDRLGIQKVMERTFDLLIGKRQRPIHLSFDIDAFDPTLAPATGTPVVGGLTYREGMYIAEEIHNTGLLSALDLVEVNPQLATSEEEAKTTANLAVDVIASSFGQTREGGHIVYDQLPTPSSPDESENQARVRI
In words: in vitro enzyme assay to detect the production of urea directly proportional to the activity of Arginase II. Note: in the data most compounds retested in dose-response had high values. The settings on record: 33.3 µM. Format: functional.

For assay [6], the target named is T3, Proteasome subunit beta (Trypanosoma cruzi) (UniProt O96673).
T3 sequence (whole entry): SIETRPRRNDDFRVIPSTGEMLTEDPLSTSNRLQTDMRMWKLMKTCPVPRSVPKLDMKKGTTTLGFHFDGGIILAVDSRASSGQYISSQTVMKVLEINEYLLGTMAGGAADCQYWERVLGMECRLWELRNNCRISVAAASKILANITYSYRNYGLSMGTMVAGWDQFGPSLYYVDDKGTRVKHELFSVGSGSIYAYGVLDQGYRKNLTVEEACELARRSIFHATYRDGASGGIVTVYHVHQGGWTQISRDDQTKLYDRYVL
The assay is described as follows: Trypanosoma cruzi proteasome chymotrypsin-like activity (TcProtChymo) assay. Note: in the data most compounds retested in dose-response had high values. The settings on record: 9.37 µM. It counts as functional.

For the next assay, the species on record is Homo sapiens. In words: To identify inhibition of the IFN signalling (Jak-Stat) pathway via expression of an eGFP reporter gene under the control of an IFN-stimulated response element (ISRE) containing MxA promoter. It counts as functional. The settings on record: 30 µM.
Assay [7] deals with T4, Tyrosyl-tRNA synthetase, putative (Trypanosoma cruzi (strain CL Brener)) (UniProt Q4DSP6).
T4 sequence (whole entry): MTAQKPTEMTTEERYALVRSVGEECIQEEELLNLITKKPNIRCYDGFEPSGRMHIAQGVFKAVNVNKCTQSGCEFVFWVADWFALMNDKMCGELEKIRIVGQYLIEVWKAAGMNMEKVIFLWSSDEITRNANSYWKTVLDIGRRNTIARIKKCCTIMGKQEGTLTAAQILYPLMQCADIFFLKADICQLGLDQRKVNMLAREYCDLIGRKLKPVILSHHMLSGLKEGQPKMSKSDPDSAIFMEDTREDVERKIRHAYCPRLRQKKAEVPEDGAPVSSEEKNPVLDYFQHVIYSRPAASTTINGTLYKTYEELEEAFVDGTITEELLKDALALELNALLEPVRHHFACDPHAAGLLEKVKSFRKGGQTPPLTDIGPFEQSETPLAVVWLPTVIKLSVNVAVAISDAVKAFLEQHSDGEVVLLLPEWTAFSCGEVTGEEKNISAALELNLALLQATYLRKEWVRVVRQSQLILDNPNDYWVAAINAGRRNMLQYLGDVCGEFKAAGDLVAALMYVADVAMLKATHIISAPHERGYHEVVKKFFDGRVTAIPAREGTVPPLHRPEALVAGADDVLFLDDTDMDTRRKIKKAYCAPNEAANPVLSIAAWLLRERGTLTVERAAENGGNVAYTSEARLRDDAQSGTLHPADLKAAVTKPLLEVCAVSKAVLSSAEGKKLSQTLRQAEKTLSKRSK
In words: Trypanosoma cruzi tyrosyl tRNA synthetase (TcYRS) _High Tyrosine SOP. Note: in the data most compounds retested in dose-response had high values. Format: functional. The settings on record: 30 µM.

The target of assay [8] is T4, Tyrosyl-tRNA synthetase, putative (Trypanosoma cruzi (strain CL Brener)). In words: Trypanosoma cruzi tyrosyl tRNA synthetase (TcYRS) SOP. It counts as functional. Conditions: 30 µM.
Assay [9] concerns the target Chromo domain-containing protein 1 (Saccharomyces cerevisiae (strain ATCC 204508 / S288c) (Baker's yeast)) (UniProt P32657). The assay is described as follows: ScCHD-1 Enzyme Inhibition Assay. Note: in the data most compounds retested in dose-response had high values. The settings on record: 30 µM. It counts as functional.

Chain of Chromo domain-containing protein 1 (Saccharomyces cerevisiae (strain ATCC 204508 / S288c) (Baker's yeast)) (P32657 whole entry, the tested form may be a part): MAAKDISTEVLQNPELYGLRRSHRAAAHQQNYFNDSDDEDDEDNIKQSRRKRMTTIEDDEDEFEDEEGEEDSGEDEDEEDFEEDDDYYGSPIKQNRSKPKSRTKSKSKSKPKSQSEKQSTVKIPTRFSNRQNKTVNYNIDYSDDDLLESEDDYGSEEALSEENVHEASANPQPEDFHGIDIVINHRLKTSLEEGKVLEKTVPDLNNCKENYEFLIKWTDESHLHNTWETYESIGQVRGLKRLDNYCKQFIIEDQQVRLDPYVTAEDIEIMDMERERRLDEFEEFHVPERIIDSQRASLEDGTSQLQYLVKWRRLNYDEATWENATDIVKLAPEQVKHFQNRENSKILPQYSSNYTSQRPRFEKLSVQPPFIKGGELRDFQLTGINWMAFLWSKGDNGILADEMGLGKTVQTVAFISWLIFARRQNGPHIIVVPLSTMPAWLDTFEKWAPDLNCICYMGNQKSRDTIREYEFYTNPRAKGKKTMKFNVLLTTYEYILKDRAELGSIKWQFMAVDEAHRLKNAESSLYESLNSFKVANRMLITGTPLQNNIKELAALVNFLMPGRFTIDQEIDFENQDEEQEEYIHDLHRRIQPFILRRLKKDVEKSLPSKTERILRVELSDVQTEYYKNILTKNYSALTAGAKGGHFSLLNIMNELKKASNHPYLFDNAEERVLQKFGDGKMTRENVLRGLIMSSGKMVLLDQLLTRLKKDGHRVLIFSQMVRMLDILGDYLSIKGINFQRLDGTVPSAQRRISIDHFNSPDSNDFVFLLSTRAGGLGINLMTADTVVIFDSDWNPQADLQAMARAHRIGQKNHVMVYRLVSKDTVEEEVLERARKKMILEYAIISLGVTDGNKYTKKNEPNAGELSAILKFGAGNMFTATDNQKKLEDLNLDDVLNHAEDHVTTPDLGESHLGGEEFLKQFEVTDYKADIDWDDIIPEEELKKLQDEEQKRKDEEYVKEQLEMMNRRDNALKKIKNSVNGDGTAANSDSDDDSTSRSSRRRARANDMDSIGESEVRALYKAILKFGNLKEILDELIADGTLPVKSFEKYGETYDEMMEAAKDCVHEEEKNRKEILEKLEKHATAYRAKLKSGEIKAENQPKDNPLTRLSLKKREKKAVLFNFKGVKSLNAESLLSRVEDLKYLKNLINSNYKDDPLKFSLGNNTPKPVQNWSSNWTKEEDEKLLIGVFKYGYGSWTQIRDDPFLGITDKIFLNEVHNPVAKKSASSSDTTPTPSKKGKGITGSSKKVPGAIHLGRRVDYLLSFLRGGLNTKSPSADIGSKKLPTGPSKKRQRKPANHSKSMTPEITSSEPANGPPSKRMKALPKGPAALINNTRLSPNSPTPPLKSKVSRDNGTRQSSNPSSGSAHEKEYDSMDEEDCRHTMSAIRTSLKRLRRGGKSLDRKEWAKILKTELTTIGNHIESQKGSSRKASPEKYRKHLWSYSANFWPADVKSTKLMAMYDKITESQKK
Chain of Sialic acid-binding Ig-like lectin 9 (Homo sapiens) (Q9Y336 whole entry): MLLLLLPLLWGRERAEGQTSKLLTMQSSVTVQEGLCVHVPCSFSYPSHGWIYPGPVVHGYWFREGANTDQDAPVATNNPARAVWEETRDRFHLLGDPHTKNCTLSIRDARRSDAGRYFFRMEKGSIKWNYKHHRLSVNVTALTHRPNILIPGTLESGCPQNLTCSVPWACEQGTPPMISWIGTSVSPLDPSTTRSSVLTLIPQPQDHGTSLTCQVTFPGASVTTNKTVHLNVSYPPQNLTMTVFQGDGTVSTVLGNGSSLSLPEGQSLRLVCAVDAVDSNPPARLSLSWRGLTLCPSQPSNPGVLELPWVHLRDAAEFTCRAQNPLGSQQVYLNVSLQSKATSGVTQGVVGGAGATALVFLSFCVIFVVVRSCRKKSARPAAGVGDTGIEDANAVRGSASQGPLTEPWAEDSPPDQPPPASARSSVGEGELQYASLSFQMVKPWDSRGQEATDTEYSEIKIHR
Chain of Protein translocase subunit SecA (Escherichia coli (strain K12)) (P10408 whole entry): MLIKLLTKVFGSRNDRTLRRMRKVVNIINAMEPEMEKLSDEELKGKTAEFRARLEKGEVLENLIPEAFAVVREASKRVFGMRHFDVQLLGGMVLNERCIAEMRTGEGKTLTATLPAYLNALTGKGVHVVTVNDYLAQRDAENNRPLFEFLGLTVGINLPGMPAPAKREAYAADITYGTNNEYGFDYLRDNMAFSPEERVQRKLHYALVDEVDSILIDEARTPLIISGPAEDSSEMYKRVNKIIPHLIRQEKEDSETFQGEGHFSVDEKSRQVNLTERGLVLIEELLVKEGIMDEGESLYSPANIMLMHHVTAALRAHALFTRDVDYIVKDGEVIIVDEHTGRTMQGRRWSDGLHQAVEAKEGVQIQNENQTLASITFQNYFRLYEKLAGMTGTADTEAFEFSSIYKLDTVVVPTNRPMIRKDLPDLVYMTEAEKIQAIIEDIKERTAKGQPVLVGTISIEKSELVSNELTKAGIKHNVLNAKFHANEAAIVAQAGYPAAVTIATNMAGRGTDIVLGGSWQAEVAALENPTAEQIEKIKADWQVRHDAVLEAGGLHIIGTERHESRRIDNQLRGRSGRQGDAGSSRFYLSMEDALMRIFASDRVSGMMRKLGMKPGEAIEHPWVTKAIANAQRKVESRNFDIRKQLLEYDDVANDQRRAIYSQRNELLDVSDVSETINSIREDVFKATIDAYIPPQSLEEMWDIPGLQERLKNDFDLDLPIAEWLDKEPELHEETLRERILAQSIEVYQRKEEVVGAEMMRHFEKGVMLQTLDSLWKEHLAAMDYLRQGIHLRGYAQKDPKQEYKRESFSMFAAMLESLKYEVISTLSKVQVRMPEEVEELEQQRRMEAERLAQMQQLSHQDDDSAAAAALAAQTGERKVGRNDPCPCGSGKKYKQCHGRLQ

In the case of `CCOc1ccnc(N2CCN(C(=O)c3cn[nH]c3CC)CC2)n1`, the Percent Effect in assay [1] is -3.25%; in [2] it was 15.2%; in assay [3], -3.34%; in assay [4], 7.76%; in the assay with Trypanosoma cruzi, 0.472%; in assay [5], -0.38%. Moreover, the Percent Effect in assay [6] was -1.23%; in the assay filed under Homo sapiens, 18.9%; in assay [7], 7.39%; in assay [8], 24.1%; in [9] it was -4.33%.
For the compound `NC(=O)c1ccc(CN2CCCC(N3CCCC3)C2)cc1` (stereo unspecified), the Percent Effect in assay [1] is -3.01%; in assay [2], 18.9%; in assay [3] it was -3.31%; in assay [4] it was -0.296%; in the assay on Trypanosoma cruzi, 2.54%; in [5] it was 5%. Further, the Percent Effect in assay [6] is 23.8%; in the assay filed under Homo sapiens it was -1.33%; in assay [7], 7.92%; in assay [8] it was 15.8%; in assay [9], -6.1%.
Take `Cn1cc(-c2csc(CN3CCOCC3)n2)cn1`: the Percent Effect was 2.9% in assay [1]; 4.17% in assay [2]; -3.9% in [3]; 1.67% in [4]; 0.0972% in the assay on Trypanosoma cruzi; 8.39% in assay [5]. Further, the Percent Effect is 1.58% in assay [6]; -3.07% in the assay filed under Homo sapiens; -1.05% in assay [7]; 2.56% in assay [8]; -1.39% in assay [9].
As for `Cc1cc(C)n(CC2CN(Cc3cscn3)CCO2)n1` (stereo unspecified), the Percent Effect was -2.86% in [1]; 23.7% in assay [2]; -2.52% in [3]; -2.39% in assay [4]; 2.63% in the assay on Trypanosoma cruzi; -0.383% in assay [5]. For the same compound, the Percent Effect in assay [6] is 27.2%; in the assay listed under Homo sapiens, -6.47%; in [7] it was 7.35%; in assay [8], 21.9%; in [9] it was -11.6%.
`Cn1nnc2c1CCN(Cc1nccs1)C2COCc1ccccc1` (stereo unspecified): the Percent Effect was -2.95% in assay [1]; 2.67% in assay [2]; -19.8% in [3]; 5.81% in [4]; 1.77% in the assay with Trypanosoma cruzi; 5.83% in [5]. Moreover, the Percent Effect in assay [6] was -8.9%; in the assay filed under Homo sapiens, -0.293%; in assay [7], 7.45%; in [8], 8.97%; in assay [9], -0.607%.
For `Cc1cccc2cc(CNCCCN3CCOCC3)c(=O)[nH]c12`, the Percent Effect in assay [1] was -7.31%; in [2], 17.6%; in assay [3], -2.19%; in assay [4] it was 3.5%; with Trypanosoma cruzi, 6.13%; in assay [5], -2.09%. Besides, the Percent Effect in [6] is 11.2%; in the assay filed under Homo sapiens, 2.24%; in [7], 3.23%; in [8] it was 14.3%; in assay [9], -27.6%.
For the compound `CNC(=O)COc1ccc(CNCc2ccc(F)cc2F)cc1`, the Percent Effect in [1] was -3.24%; in assay [2], 6.94%; in [3], 7.47%; in assay [4], -14.2%; in the assay on Trypanosoma cruzi, -5.93%; in [5], -1.32%. Also, the Percent Effect was 18.6% in assay [6]; 6.07% in the assay filed under Homo sapiens; 4.21% in assay [7]; 5.13% in assay [8]; -3.63% in assay [9].
Regarding `Cc1nc(CN2CCCC2c2ccsc2)nc2ccccc12` (stereo unspecified), the Percent Effect in assay [1] was -1.18%; in [2] it was -16.5%; in assay [3] it was 3.32%; in assay [4], 2.94%; with Trypanosoma cruzi it was 4%; in [5] it was 7.1%. Moreover, the Percent Effect in assay [6] came out at 13.6%; in the assay filed under Homo sapiens it was 23.7%; in [7], 9.38%; in assay [8], 27.9%; in assay [9] it was 4.99%.
For the compound `Cc1cc(C(=O)N2CCC(c3nccn3CCCN(C)C)CC2)no1`, the Percent Effect is 1.38% in [1]; 11% in assay [2]; -2.51% in assay [3]; 3.99% in assay [4]; 2.74% in the assay on Trypanosoma cruzi; 10.9% in [5]. For the same compound, the Percent Effect in [6] is 20.8%; in the assay filed under Homo sapiens, 21.1%; in [7], 6.45%; in assay [8], 17.5%; in [9], -13.1%.
For `Cc1noc(C(C)C)c1C(=O)N1CCCN(Cc2cscn2)CC1`, the Percent Effect was -4.04% in assay [1]; 18.2% in assay [2]; -1.96% in assay [3]; -7.63% in [4]; 2.25% with Trypanosoma cruzi; -0.632% in assay [5]. In addition, the Percent Effect in assay [6] was 15.6%; in the assay listed under Homo sapiens it was 0.184%; in assay [7] it was 7.62%; in [8], 21.2%; in assay [9], -23.9%.
For the compound `O=C(c1ccc(O)cc1)N1CCN(C(=O)c2ccc3c(c2)COC3)CC1`, the Percent Effect was -4.15% in [1]; 10.1% in [2]; -4.98% in [3]; 13.3% in assay [4]; -1.98% in the assay on Trypanosoma cruzi; -2.66% in assay [5]. Besides, the Percent Effect in assay [6] is 4.01%; in the assay filed under Homo sapiens, -19.9%; in assay [7] it was 4.43%; in [8], 8.86%; in assay [9], -6.29%.
